Experimental data: PubChem BioAssay
A number with no mark means an inactive call. How the calls were made is not given here.

Each compound was assayed against Botulinum neurotoxin type A (Clostridium botulinum) (UniProt P0DPI0) (assay: BoNT/A light chain protease inhibitors, biochemical, multiplex microsphere flow cytometry, validation set (AID 588460)). Settings: at 10 µM, active compounds read high.
For CC(C)(C)[C@]1(O)CCN2C[C@H]3c4ccccc4CCc4cccc(c43)[C@@H]2C1, the inhibition was 0%.
Work on Cc1ccc2c(c1C)NC(C(=O)O)C1CC=CC21 (stereo not drawn) yielded an inhibition of -1.9%.
Work on CC(=O)OCC(=O)[C@@]12OC3(CCCC3)O[C@@H]1C[C@H]1[C@@H]3CCC4=CC(=O)C=C[C@]4(C)[C@@]3(F)[C@@H](O)C[C@@]12C yielded an inhibition of -0.9%.
NC(=O)N1c2ccccc2C=Cc2ccccc21 gave an inhibition of -0.2%.
With Cc1cccc(N2CCN(C(=S)c3ccccc3)CC2)c1 the inhibition was -1.9%.
NNC(=O)c1ccncc1 showed an inhibition of -0.2%.
COc1ccc(-c2cc(=Nc3ccc(C)cc3)c3ccccc3o2)cc1 was tested, and the inhibition was -0.6%.
Work on COC(=O)C1=CN(Cc2cccs2)C=C(C(=O)OC)C1c1cccc(Cl)c1 yielded an inhibition of -0.4%.
In the case of C=CCn1c(SCC(=O)NC2CCCCC2)nc2ccccc2c1=O, the inhibition is reported as -1.1%.
For O=C(O)CCn1c(=S)n(CCC(=O)O)c2ccccc21, the inhibition was 0.3%.
C[C@]12CC[C@H]3[C@@H](CCC4=CC(=O)CC[C@@]43C)[C@@H]1CC[C@@H]2C(=O)CO gave an inhibition of -2.4%.
Compound COc1ccc2c(C=O)cn(C)c2c1 has an inhibition of -0.9%.
With COc1cc(NC(=O)N[C@@H](Cc2ccccc2)C(=O)O)cc(OC)c1 the inhibition was 0.4%.

These compounds were tested against Lethal factor (Bacillus anthracis) (UniProt P15917) (assay: Bacillus anthracis lethal factor inhibition, microsphere flow cytometry protease assay, validation at 10 µM (AID 588461)). Settings: multiplex microsphere protease cleavage assay, active compounds read high.
Work on COc1ccc2c(c1)c(=O)oc1cc3occ(C(C)(C)C)c3cc12 yielded an inhibition of 6.9%.
Work on CCOc1ccc(CCn2c(-c3ccco3)nc3ccccc3c2=O)cc1OCC yielded an inhibition of 11.4%.
CCOC(=O)c1oc2cc(OCC(N)=O)ccc2c(=O)c1-c1ccc(OC)c(OC)c1 was tested, and the inhibition was 1.9%.
Work on Cc1cccc(Nc2ncccc2C(=O)O)c1C yielded an inhibition of -4.7%.
In the case of CO[C@@]1(NC(=O)Cc2cccs2)C(=O)N2C(C(=O)O)=C(COC(N)=O)CS[C@@H]21, the inhibition is reported as -10%.
In the case of CCNC(=S)N1CCN(CCN2C(=O)c3cccc4cccc(c34)C2=O)CC1, the inhibition is reported as 10.2%.
Work on NC12CC3CC(C1)CC(O)(C3)C2 yielded an inhibition of -0.7%.
NC(N)=N/N=C/c1ccc(OS(=O)(=O)c2ccccc2)cc1 showed an inhibition of -1.4%.
CC(C)(Oc1ccc(CCNC(=O)c2ccc(Cl)cc2)cc1)C(=O)O gave an inhibition of 8.7%.
COc1ccc(C(=O)NCc2cccnc2)cc1 showed an inhibition of -4.9%.
With N/C(=N\OC(=O)CCCOc1ccc(Cl)cc1Cl)c1ccncc1 the inhibition was 1%.
For CC1(C)CC(=O)C(C2=NC(C)(C)Cc3ccccc32)=C(O)C1, the inhibition was -0.4%.
Work on CN(C)CC/C=C1\c2ccccc2Sc2ccc(Cl)cc21 yielded an inhibition of 2.3%.
Work on COc1ccc(CN(C)CCc2ccccn2)cc1OC yielded an inhibition of -7.1%.
In the case of O=c1oc2c(CN3CCN(CCO)CC3)c(O)ccc2cc1-c1ccccn1, the inhibition is reported as -4.2%.
In the case of CC(C)CN(C)Cc1c(C(=O)N2CCc3ccccc3C2)nc2ccc(Cl)cn12, the inhibition is reported as 1%.
With CC[N+]1(CC)CC2=Cc3ccccc3CC2C1 (stereo not drawn) the inhibition was 3%.
Work on CC(=O)c1cn(C)c(=O)[nH]c1=O yielded an inhibition of -0.5%.
In the case of CCOC(=O)[C@H](CCc1ccccc1)N[C@@H](C)C(=O)N1CCC[C@H]1C(=O)O, the inhibition is reported as 3.9%.
For Cn1c(=O)[nH]c(=O)c2c1ncn2CCN1CCOCC1, the inhibition was -2.5%.
Work on COCCCN1C(=O)C(=O)/C(=C(/O)c2ccc3c(c2)CC(C)O3)C1c1cccnc1 (stereo not drawn) yielded an inhibition of 3.5%.
NS(=O)(=O)c1cc2c(cc1Cl)NC(CSCc1ccccc1)=NS2(=O)=O showed an inhibition of -2.3%.
COc1ccc(-c2[nH]ncc2CN(CCO)Cc2cccs2)c(F)c1 gave an inhibition of 5.8%.
COc1ccc2cc(CCC(C)=O)ccc2c1 was tested, and the inhibition was 6.3%.
Work on COc1cccc2c1OCC1COc3c(c(=O)n(C)c(=O)n3C)C21 (stereo not drawn) yielded an inhibition of 0.2%.
Compound O[C@H]1COC2C1OC[C@@H]2O (stereo partly drawn) has an inhibition of 0%.
In the case of CCNC(=O)c1sc2cc(C)ccc2c1Cl, the inhibition is reported as -1.4%.
Work on CC(C)(C)[C@]1(O)CCN2C[C@H]3c4ccccc4CCc4cccc(c43)[C@@H]2C1 yielded an inhibition of -2.4%.
Cc1ccc2c(c1C)NC(C(=O)O)C1CC=CC21 (stereo not drawn) showed an inhibition of -13.2%.
Compound CC(=O)OCC(=O)[C@@]12OC3(CCCC3)O[C@@H]1C[C@H]1[C@@H]3CCC4=CC(=O)C=C[C@]4(C)[C@@]3(F)[C@@H](O)C[C@@]12C has an inhibition of -0.7%.
NC(=O)N1c2ccccc2C=Cc2ccccc21 showed an inhibition of 8.1%.
Cc1cccc(N2CCN(C(=S)c3ccccc3)CC2)c1 gave an inhibition of -2.9%.
Work on NNC(=O)c1ccncc1 yielded an inhibition of 5.3%.
COc1ccc(-c2cc(=Nc3ccc(C)cc3)c3ccccc3o2)cc1 was tested, and the inhibition was 2.9%.
COC(=O)C1=CN(Cc2cccs2)C=C(C(=O)OC)C1c1cccc(Cl)c1 was tested, and the inhibition was -4%.
C=CCn1c(SCC(=O)NC2CCCCC2)nc2ccccc2c1=O gave an inhibition of -3.5%.
With O=C(O)CCn1c(=S)n(CCC(=O)O)c2ccccc21 the inhibition was 3.1%.
With C[C@]12CC[C@H]3[C@@H](CCC4=CC(=O)CC[C@@]43C)[C@@H]1CC[C@@H]2C(=O)CO the inhibition was -10%.
COc1ccc2c(C=O)cn(C)c2c1 showed an inhibition of 2.1%.
Compound COc1cc(NC(=O)N[C@@H](Cc2ccccc2)C(=O)O)cc(OC)c1 has an inhibition of -2.8%.
